Screens as filed in PubChem BioAssay.
IDE cell inh: inhibits human insulin-degrading enzyme in HEK cells; AID 434962; FAbetaB cleavage, fluorescence polarization; 0.41% of 320,000 active; inhibition, % at 5.59 µM; P14735;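 active = percent inhibition above the average of all tested compounds plus 3 SD, set per screening campaign, cut at about 16% in these data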;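 also: IDE supplied by intact live HEK cells; FP after avidin binding of uncleaved biotin substrate so inhibition keeps polarization high; 0% = DMSO wells and 100% = 60 µM reference IDE inhibitor Ii1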
HNF4A DNA FP: change in binding of human HNF4 alpha to DNA; P41235; HNF4a-FITC DNA binding, fluorescence polarization, 1 h; activity change, % at 10 µM; 0.3% of 360,000 active; in the data active = activity change above about 30%, passing the limit was not always enough
Target sequence (P41235 whole entry, looked up): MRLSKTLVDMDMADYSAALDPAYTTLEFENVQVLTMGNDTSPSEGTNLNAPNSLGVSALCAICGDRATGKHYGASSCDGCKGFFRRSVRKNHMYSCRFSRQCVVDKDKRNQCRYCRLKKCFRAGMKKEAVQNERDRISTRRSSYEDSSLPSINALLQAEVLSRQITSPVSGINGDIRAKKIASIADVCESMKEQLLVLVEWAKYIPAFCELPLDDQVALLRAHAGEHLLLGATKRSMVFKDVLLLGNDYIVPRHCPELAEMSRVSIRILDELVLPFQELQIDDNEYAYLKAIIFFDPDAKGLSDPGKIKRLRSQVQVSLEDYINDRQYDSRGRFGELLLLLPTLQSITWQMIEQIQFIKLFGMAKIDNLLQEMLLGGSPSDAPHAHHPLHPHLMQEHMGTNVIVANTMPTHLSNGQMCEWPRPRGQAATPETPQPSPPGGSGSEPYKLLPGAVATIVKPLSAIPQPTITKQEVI
CRFR2-BP ag: CRF-BP/CRF-R2 complex agonism; HEK293 CRF-R2/CRF-BP, calcium dye fluorescence (FLIPR); percent of saturating CRF peptide response; activation, % at 13.2 µM; 0.46% of 350,000 active;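 active = activation of at least 50%, plus an integration ratio under a set limit after plate pattern correction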;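 also: plate controls were neutral control wells without compound for no effect and CRF at EC100 for full effect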
IDE cell activ: IDE (human) activation, cell-based; HEK cells, FAbeta-B cleavage, fluorescence polarization; 0% vehicle, 100% cell-free pure enzyme wells; 0.073% of 340,000 active; activation, % at 5.96 µM;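 active = activation above the mean of all tested compounds plus 3 SD, set per screening campaign, cut at about 17% in these data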
TPT1 inhibitor: blocks Candida albicans tRNA 2'-phosphotransferase; recombinant caTPT1, FP RNA substrate dephosphorylation; inhibition, % at 5 µM; 0.81% of 300,000 active;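 active = inhibition above the mean of all tested compounds plus 3 SD, set per screening campaign, cut at about 24% in these data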;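 also: plate controls were DMSO alone for no effect and ferristatin control at 100 nM for full effect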
caTPT1 confirm: confirmation of Candida albicans TPT1 inhibitors. shares compounds with TPT1 inhibitor. 74% of 2,400 active. inhibition, % at 5 µM. AID 2149. recombinant caTPT1, fluorescence polarization, RNase T1 coupled;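 active = inhibition above the primary screen limit, the mean inhibition of all tested compounds plus 3 SD, cut at about 25% in these data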
RNase T1 inh: blocks Aspergillus oryzae RNase T1, a TPT1 counter-screen | 83% of 2,400 active | inhibition, % at 5 µM | RNase T1 cleavage, fluorescence polarization, 1536-well | AID 2153 | shares compounds with TPT1 inhibitor;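 active = inhibition above the solvent-only control well mean plus 3 SD, limit set per screening run, cut at about 23% in these data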;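 also: plate controls were DMSO wells with enzyme for no effect and wells without RNase T1 for full effect; inhibitors block cleavage so intact labeled substrate keeps polarization high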
Target sequence (P00651 whole entry, looked up): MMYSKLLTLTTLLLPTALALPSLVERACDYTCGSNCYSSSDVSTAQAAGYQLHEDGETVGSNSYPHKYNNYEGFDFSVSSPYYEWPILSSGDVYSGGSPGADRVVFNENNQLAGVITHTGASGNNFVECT
An asterisk follows results filed as active; / = not tested or not shown. A selection: hits, their analogues and other compounds. The true share with any hit is near 1.4%.

SMILES | IDE cell inh | HNF4A DNA FP | CRFR2-BP ag | IDE cell activ | TPT1 inhibitor | caTPT1 confirm | RNase T1 inh
CCC(=O)NC(=S)NNC(=O)c1ccc(OC)cc1 | -3 | -4 | -4 | 0 | -2 | / | /
O=C(N[C@H](CO)c1ccccc1)[C@H]1O[C@@H](n2ccc(=O)[nH]c2=O)[C@H](O)[C@@H]1O | / | 2 | / | / | / | / | /
CCN1c2ccccc2NC2C1C(C(C)=O)C(=O)N2c1ccc(Cl)cc1 (configuration not stated) | -3 | 45* | 5 | -8 | 60* | 76* | 85*
COCCCn1c(=O)/c(=C\c2ccccc2OC(C)C)s/c1=C(/C#N)C(=O)Nc1ccc(C(=O)O)cc1 | -4 | 26 | 6 | -5 | 39* | 19 | 58*
CN1CCc2c(sc3c2C(=O)NC(c2ccc(-c4cccc(Cl)c4)o2)N3)C1 (configuration not stated) | 15 | 71* | 16 | -20 | 115* | 111* | 117*
CNC(=O)c1[nH]cnc1C(=O)Nc1ccccn1 | 10 | 2 | 3 | 0 | 94* | 4 | 8
N#Cc1c(C(F)(F)F)cc(-c2ccco2)nc1SCc1ccccn1 | 1 | 7 | 3 | 0 | 27* | 18 | 23*
CCOC(=O)c1c(NC(=S)Nc2ccc(OCC)cc2)sc2c1CCN(C)C2 | 6 | 11 | 0 | -4 | 48* | 53* | 64*
O=C(NCc1cccc(F)c1)Nc1nnc([C@@H]2C[C@H](O)[C@@H](CO)O2)s1 | / | 3 | / | / | / | / | /
Nc1nonc1-n1nnc(C(=O)N/N=C/c2cc(Br)ccc2O)c1CNc1ccccc1 | 4 | 8 | 3 | 2 | 7 | / | /
CCOC(=O)c1c(CC(C)C)csc1/N=C/C1C(=O)CCCC1=O | 1 | 3 | 9 | 4 | 126* | 15 | 20
CCN(CC)c1ccc(/C=C(\C#N)c2ccccn2)cc1 | 16 | 89* | 15 | -20 | 135* | 124* | 129*
N#C/C(=C\c1ccc(Sc2ccc(Cl)cc2)o1)c1nc2ccccc2[nH]1 | 9 | 14 | 4 | -12 | 52* | 51* | 66*
CCCCN(C)CC(O)Cn1cc(/C=C/C(=O)c2cccs2)c2ccccc21 (configuration not stated) | 5 | 24 | 33 | -14 | 59* | 61* | 68*
COc1ccccc1N1C(=N)S/C(=C\c2ccc(-c3ccccc3C(=O)O)o2)C1=O | 14 | 15 | 7 | -7 | 57* | 76* | 87*
COc1cc2ccccc2cc1C(=O)Nc1sc2c(c1C(N)=O)CCN(C(C)C)C2 | 10 | 38 | / | -1 | 82* | 54* | 62*
CC(C)(C)N1CC2([N+](=O)[O-])CN(C(C)(C)C)CC([N+](=O)[O-])(C1)C2 | 1 | 0 | 167* | 5 | -6 | / | /
COc1ccccc1CNc1nc(-c2cc(C)n(C)c2C)cs1 | / | 18 | 9 | 3 | / | / | /
CCOc1cc(/C=C2\CCCC(C(=O)C(F)(F)F)=C2O)ccc1O | 2 | 6 | 6 | -5 | 36* | 44* | 58*
Cc1ccc2nc(/C(C#N)=C/c3ccc(-c4cccc([N+](=O)[O-])c4)o3)[nH]c2c1 | 3 | 23 | 30 | -14 | 76* | 65* | 74*
Nc1c(C(=O)O)sc2nc(-c3ccc(F)cc3)cc(-c3ccccc3)c12 | -2 | 18 | 7 | -7 | 29* | 13 | 22*
O=C(NC(=S)NNC(=O)c1cccs1)c1ccccc1 | 5 | 0 | 27 | 3 | 0 | / | /
Cc1cc(C)cc(C(=O)NN2CCN(C)CC2)c1 | 0 | 3 | 9 | 4 | 1 | / | /
CCOc1cc(/C=C2\N=C(SC(C)C(N)=O)N(c3ccc(OC(F)F)cc3)C2=O)ccc1O (configuration not stated) | 108* | 130 | 12 | -100 | 101* | 117* | 113*
CCN(CC)c1ccc(/C=N/Nc2nc3ccccc3[nH]2)c(O)c1 | -4 | 2 | -1 | 1 | 34* | 17 | 21
SMILES | IDE cell inh | HNF4A DNA FP | CRFR2-BP ag | IDE cell activ | TPT1 inhibitor | caTPT1 confirm | RNase T1 inh
CCOc1cc(C(=O)OC(C)C(=O)Nc2ccc(NC(C)=O)cc2)ccc1OCC(=O)N1CCCCC1 (configuration not stated) | 3 | -3 | 1 | -3 | 1 | / | /
FC(F)C(F)(F)c1cc(-c2ccc(Cl)cc2)n[nH]1 | -3 | 2 | 28 | / | 1 | / | /
COc1cccc(-c2ccc(SCC(=O)NCCc3ccccc3)nn2)c1 | 5 | 1 | 0 | -1 | 54* | 3 | 6
O=Cc1ccc(-c2ccc(F)cc2)o1 | 0 | 0 | -3 | 2 | 2 | / | /
CCCCCn1c(=N)c(S(=O)(=O)c2ccc(Br)cc2)cc2c(=O)n3cccc(C)c3nc21 | -7 | -3 | 19 | 5 | -2 | / | /
CC1=C(C(=O)N(C)C)CC(CC(=O)NC2CCCC2)C(=O)N1CCC1=CCCCC1 (configuration not stated) | / | -1 | -1 | / | / | / | /
O=C(NCc1ccccc1Cl)c1ccc2sc([C@@H]3O[C@H](CO)[C@H](O)[C@H](O)[C@H]3O)nc2c1 | / | 1 | / | / | / | / | /
CCOC(=O)N1CCC(=NNc2nc3ccccc3s2)CC1 | 6 | 2 | -1 | -4 | 0 | / | /
COc1ccc(/C=N/OCC(=O)NC(c2ccccc2)c2ccccc2)c(OC)c1 | 5 | -3 | 0 | 4 | -4 | / | /
CSCc1nc2sc(C(=O)Nc3nc(C)cs3)c(C)c2c(=O)[nH]1 | 2 | 25 | 2 | 1 | 33* | 39* | 51*
CCOc1ccc(N/C(SCc2cccc([N+](=O)[O-])c2)=C(/C#N)C(N)=O)cc1 | 0 | -3 | -4 | 2 | -2 | / | /
Cc1ccc(C(=O)N/C(=C\c2ccc(-c3ccc([N+](=O)[O-])cc3)o2)C(=O)NC2CCS(=O)(=O)C2)cc1 (configuration not stated) | 3 | 26 | 95* | 4 | 47* | 58* | 71*
COc1ccc(/C=N/c2sc3c(c2C#N)CCN(Cc2ccccc2)C3)c(O)c1 | 1 | / | / | / | 11 | / | /
COc1ccc2cc(/C=C/C(=O)c3ccco3)c(Cl)nc2c1 | 5 | / | / | / | 17 | / | /
Cc1ccc(S(=O)(=O)CCSc2nc(C)cc(C(F)(F)F)c2C#N)cc1 | -3 | 37 | 18 | -2 | 40* | 58* | 69*
O=C1/C(=C/c2ccco2)CCc2ccccc21 | 2 | 5 | 0 | -1 | 6 | / | /
C#CCOc1ccc(C2C(C#N)=C(N)Oc3cc(O)ccc32)cc1 (configuration not stated) | -4 | 24 | 31 | -10 | 8 | / | /
COc1cc([N+](=O)[O-])cc(/C=N/NC(=O)c2cncc(Br)c2)c1O | -2 | 10 | 3 | 3 | 42* | 43* | 59*
CC(C)(C)OC(=O)N1CCN(C(=O)c2ncn(Cc3ccccc3)c2C(=O)N2CCN(C(=O)OC(C)(C)C)CC2)CC1 | 2 | -1 | -3 | 2 | / | / | /
CCCCOc1ccc(C2=NNC(=O)CC2)cc1 | -1 | -2 | 0 | 4 | 1 | / | /
Cc1cc(C)c2c(=O)n(CC(=O)N3CCC(N4CCCCC4)CC3)sc2n1 | 7 | -1 | 1 | -56 | -1 | / | /
CCN(CC)c1ccc2cc(C(N)=O)c(=O)oc2c1 | -1 | 35 | 41 | -2 | 40* | 36* | 45*
CC(=O)c1c(C)[nH]c(C(=O)N(C)CC(=O)Nc2ccc(Cl)c(C(F)(F)F)c2)c1C | -3 | 6 | 1 | 2 | 1 | / | /
